These results are taken from PubChem BioAssay.

The structures appear in SMILES notation. Results filed as inconclusive are left out. Activity calls are given as the source filed them. Unless noted, no rule for the calls is given here. Peptide text beside a SMILES is read from it.

Test [1] in a line: yeast TOR pathway RPL19A-GFP modulators, primary screen, cell-based, S. cerevisiae, multiplex flow cytometry (AID 1862; in the data active = percent of DMSO control GFP below about 86%;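 also: lower values mimic rapamycin by blocking the RPL19A rise seen in DMSO cells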). The conditions noted are these: S. cerevisiae RPL19A-GFP strain, flow cytometry fluorescence, 3 h; at 10 µM; stronger effect = lower value. In general terms: A flow cytometer gives signals particle by particle.
Test [2] in a line: modulators of CIT2-GFP expression in yeast, primary screen, S. cerevisiae, GFP fusion, multiplex flow cytometry (AID 1870;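 active = percent response above a set limit, the screen-wide mean plus 3 SD, cut at about 130% in these data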;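 also: barcoded CIT2-GFP strain pooled with four other GFP strains with rapamycin as positive control; median GFP fluorescence per well over plate mean of DMSO wells so 100% = DMSO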). Conditions: 3 h, at 10 µM, stronger effect = higher value.
Test [3] in a line: modulators of LAP4-GFP expression in yeast, primary screen, S. cerevisiae, multiplex flow cytometry (AID 1873;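 active = GFP signal, as percent of the solvent control, above the screen mean plus 3 SD, about 149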). Conditions: 3 h, at 10 µM, stronger effect = higher value.
The nature of test [4]: inhibitors of CD8+ T cell-vesicle binding, pilot screen, LFA-1/ICAM-1 modulator project, MLPCN validation set, flow cytometry (AID 2523;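 active = response below a set limit, under 55% cells CD8-positive and vesicle-bound, and CD8 cells' 90th-percentile brightness under 279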;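 as to vesicle binding response: mean PE anti-B7-1 fluorescence of CD8+ cells relative to row control; 100% = QL9-loaded vesicles with DMSO vehicle in the same plate row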). Conditions: 2C mouse CD8+ T cells, at 7 µM, stronger effect = lower value; double positive events: measured here: CD8+/vesicle+ event percentage.
Test [5] concerns the target Integrin beta-1 (Homo sapiens) + Integrin alpha-4 (Homo sapiens) (UniProt P13612+P05556). The test is described as follows: inhibition of HUTS-21 binding to VLA-4, pilot screen, VLA-4 allosteric modulator project, U937 cells, HUTS-21 mAb, flow cytometry, validation set (AID 2674;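 active = inhibition above 50%, about 3 SD of the validation set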;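 also: antibody binding induced by the VLA-4 ligand LDV present at three times its Kd; 0% = LDV ligand with antibody and no compound and 100% = antibody without LDV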). The conditions noted are these: HUTS-21 LIBS mAb binding, at 6.7 µM, stronger effect = higher value.

Test [6] deals with Beta-adrenergic receptor kinase 1 (Homo sapiens) (UniProt P25098). The test is described as follows: GRK2 binders displacing RNA aptamer, biochemical, validation, human GRK2, bead flow cytometry (AID 488806;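 active = aptamer binding inhibition above 30%, about 3 SD of noise from non-fluorescent compounds; inactive = inhibition at or below 30%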). The conditions noted are these: bead-bound GRK2, FAM-aptamer displacement, at 10 µM, stronger effect = higher value.
Beta-adrenergic receptor kinase 1 (Homo sapiens), sequence (P25098 whole entry, looked up): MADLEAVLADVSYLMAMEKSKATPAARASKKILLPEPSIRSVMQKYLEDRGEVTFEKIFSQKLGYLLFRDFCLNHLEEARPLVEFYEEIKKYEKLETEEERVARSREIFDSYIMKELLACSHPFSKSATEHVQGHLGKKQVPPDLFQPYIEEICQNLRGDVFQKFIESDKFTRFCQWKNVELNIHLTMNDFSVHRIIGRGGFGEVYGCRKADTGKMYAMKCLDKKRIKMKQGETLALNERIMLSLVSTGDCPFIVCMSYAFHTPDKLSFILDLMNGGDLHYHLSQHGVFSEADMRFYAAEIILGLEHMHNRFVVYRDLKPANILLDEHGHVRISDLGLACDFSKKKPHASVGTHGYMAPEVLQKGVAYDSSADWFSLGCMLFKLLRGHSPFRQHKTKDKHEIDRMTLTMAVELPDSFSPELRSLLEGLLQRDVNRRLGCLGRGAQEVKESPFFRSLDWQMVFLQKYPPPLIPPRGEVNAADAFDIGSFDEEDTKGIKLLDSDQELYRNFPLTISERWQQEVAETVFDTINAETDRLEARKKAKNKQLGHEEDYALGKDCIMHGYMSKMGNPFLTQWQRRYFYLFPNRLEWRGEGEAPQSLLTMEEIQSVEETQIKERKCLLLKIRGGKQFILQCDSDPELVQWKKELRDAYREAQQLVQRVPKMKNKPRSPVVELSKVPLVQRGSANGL
The target in test [7] is Beta-2 adrenergic receptor (Homo sapiens) (UniProt P07550). The test is described as follows: beta2AR agonists driving receptor internalization, pilot screen, cell-based, FAP fluorogen, flow cytometry, validation set (AID 504459;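 active = percent response above 42, roughly 3 SD of non-fluorescent test compounds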;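 also: agonist-driven loss of surface beta2AR via internalization measured by FAP dye flow cytometry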). The conditions noted are these: Am2.2-beta2AR cells, FAP surface receptor flow cytometry; at 10 µM; stronger effect = higher value.
Beta-2 adrenergic receptor (Homo sapiens), sequence (P07550 whole entry, looked up): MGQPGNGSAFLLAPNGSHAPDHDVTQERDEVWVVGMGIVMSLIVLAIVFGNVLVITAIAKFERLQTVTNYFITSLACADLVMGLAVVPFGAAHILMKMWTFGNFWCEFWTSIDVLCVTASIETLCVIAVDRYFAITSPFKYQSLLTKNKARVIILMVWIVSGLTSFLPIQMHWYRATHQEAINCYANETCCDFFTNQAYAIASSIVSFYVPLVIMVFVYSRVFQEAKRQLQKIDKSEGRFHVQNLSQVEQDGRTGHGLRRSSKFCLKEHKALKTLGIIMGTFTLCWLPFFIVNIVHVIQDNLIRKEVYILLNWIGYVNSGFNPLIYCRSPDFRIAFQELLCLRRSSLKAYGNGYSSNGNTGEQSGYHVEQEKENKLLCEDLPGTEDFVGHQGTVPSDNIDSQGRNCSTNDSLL
Test [8] deals with AP-2 complex subunit beta (Homo sapiens) (UniProt P63010). The test is described as follows: inhibitors of arrestin peptide binding to AP2, pilot screen, biochemical, validation set, GST-AP2 beads, flow cytometry (AID 504541;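 active = inhibition above 54%, about 3 SD of non-fluorescent compounds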;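 also: AP2 carries R879A mutation and is captured from E. coli lysate; bead-bound FITC arrestin peptide fluorescence measuring arrestin peptide binding to AP2; 0% = DMSO wells and 100% = excess unlabeled arrestin peptide control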). Conditions: FITC arrestin peptide, at 10 µM, stronger effect = higher value.
AP-2 complex subunit beta (Homo sapiens), sequence (P63010 whole entry, looked up, one chain of several): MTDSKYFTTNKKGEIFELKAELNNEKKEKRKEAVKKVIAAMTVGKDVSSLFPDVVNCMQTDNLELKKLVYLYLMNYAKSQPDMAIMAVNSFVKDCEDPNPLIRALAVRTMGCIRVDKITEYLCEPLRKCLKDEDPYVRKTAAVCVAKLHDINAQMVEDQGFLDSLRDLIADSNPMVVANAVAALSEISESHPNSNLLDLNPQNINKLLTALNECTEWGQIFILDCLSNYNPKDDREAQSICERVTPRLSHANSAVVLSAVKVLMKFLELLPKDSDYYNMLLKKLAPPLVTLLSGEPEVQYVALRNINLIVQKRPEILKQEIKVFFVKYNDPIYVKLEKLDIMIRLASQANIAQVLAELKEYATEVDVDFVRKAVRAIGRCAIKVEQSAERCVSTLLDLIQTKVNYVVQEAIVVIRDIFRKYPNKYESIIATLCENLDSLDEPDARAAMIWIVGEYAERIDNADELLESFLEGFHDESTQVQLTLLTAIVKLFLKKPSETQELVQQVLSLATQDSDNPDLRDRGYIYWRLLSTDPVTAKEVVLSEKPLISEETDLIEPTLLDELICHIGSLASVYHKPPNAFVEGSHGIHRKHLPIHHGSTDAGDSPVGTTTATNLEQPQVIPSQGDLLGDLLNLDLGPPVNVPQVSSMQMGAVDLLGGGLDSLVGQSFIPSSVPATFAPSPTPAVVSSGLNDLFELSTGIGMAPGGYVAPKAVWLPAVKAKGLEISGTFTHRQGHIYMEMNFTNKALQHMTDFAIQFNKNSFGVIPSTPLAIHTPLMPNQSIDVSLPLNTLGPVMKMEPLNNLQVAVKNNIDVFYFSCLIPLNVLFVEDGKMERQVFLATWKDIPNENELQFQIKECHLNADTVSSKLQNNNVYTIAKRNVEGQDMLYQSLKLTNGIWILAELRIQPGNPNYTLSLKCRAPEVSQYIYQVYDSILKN
Test [9] can be described thus: yeast V-ATPase proton transport modulators, S. cerevisiae, pHLuorin, HTS validation (AID 504600; in the data active = response above about 15%;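 also: plate controls were DMSO for no effect and reference compound for full effect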). Conditions: S. cerevisiae pHLuorin cytosolic pH, at 10 µM, stronger effect = higher value.
Test [10] has as its system anti-desmoglein-3 scFv antibody binding to human DSG3. The test is described as follows: inhibitors of anti-DSG3 scFv binding to DSG3, pilot screen, biochemical, validation compound set, bead-based, flow cytometry (AID 588368;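 active = binding below the plate cutoff, the plate median minus 3 SD, with a reading above zero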;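 also: signal is the median channel fluorescence of bead-bound GFP antibody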). The conditions noted are these: Protein G beads, DSG3-Fc, scFv-GFP binding, at 10 µM, stronger effect = lower value.
Test [11] deals with Botulinum neurotoxin type F light chain protease (Clostridium botulinum). Nature of the test: Botulinum neurotoxin type F light chain protease inhibition, multiplex microsphere flow cytometry, validation set (AID 588459). Conditions: multiplex microsphere protease substrate cleavage assay, at 10 µM, stronger effect = higher value.
Test [12] deals with Botulinum neurotoxin type A (Clostridium botulinum) (UniProt P0DPI0). The test is described as follows: BoNT/A light chain protease inhibitors, biochemical, multiplex microsphere flow cytometry, validation set (AID 588460). Conditions: at 10 µM, stronger effect = higher value.
Botulinum neurotoxin type A (Clostridium botulinum), sequence (P0DPI0 whole entry, looked up): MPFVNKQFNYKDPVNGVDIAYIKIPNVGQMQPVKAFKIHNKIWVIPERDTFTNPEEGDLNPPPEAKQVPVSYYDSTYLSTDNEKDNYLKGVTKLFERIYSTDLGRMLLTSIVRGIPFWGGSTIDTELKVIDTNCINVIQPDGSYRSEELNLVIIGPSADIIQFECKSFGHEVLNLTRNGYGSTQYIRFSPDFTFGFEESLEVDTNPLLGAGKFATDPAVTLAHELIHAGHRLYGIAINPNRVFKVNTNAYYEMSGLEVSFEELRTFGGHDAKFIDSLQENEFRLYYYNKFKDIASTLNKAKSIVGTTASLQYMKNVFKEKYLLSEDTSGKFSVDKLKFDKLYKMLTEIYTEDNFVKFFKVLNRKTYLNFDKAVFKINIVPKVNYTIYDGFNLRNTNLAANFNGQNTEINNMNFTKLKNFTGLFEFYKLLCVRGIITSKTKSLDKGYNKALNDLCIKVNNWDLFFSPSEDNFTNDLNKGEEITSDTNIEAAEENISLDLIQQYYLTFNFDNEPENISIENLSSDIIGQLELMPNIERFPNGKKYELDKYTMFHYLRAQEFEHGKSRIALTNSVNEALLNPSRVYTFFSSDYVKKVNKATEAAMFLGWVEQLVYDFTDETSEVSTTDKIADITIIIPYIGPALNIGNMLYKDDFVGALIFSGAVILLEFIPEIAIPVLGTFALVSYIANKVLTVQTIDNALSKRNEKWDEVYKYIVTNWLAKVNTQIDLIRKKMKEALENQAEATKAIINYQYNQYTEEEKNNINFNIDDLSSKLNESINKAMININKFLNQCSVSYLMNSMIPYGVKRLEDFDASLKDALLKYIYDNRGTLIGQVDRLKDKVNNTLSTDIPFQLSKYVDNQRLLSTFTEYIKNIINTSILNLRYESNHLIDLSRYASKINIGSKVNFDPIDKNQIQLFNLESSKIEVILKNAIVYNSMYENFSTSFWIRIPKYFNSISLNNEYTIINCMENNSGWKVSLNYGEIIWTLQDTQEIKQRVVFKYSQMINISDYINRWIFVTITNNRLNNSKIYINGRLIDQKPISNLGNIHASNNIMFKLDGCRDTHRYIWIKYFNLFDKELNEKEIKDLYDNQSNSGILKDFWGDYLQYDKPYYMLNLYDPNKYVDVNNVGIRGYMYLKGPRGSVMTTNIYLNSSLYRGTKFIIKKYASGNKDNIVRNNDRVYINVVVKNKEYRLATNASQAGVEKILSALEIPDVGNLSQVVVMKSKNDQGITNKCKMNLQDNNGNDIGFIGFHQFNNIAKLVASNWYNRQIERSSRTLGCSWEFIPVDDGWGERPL
The target of test [13] is Lethal factor (Bacillus anthracis) (UniProt P15917). The test is described as follows: Lethal factor protease inhibitors, Bacillus anthracis, multiplex microsphere cleavage assay, validation set (AID 588461). Conditions: flow cytometry, at 10 µM, stronger effect = higher value.
Lethal factor (Bacillus anthracis), sequence (P15917 whole entry, looked up): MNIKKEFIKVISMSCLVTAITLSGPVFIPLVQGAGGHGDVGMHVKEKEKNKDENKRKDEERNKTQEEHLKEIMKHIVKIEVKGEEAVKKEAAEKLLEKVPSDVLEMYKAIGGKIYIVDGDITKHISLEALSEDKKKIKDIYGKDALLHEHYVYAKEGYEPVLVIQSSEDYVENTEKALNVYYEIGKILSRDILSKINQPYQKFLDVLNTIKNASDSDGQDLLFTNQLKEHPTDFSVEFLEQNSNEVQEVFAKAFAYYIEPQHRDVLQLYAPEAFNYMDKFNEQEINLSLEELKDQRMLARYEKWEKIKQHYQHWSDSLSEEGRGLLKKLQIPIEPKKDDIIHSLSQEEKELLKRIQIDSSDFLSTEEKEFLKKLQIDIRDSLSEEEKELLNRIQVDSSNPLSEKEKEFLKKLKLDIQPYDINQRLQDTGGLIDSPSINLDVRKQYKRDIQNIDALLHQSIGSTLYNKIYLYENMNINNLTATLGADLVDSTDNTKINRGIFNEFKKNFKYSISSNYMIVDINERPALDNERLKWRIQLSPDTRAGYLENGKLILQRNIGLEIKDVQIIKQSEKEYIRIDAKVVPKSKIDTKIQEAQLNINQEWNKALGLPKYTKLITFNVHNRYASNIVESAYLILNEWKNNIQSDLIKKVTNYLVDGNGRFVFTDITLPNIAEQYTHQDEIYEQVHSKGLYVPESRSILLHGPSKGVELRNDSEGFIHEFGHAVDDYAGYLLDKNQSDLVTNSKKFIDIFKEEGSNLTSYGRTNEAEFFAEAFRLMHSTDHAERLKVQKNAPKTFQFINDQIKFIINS
Test [14] in a line: inhibitors of fungal efflux pumps CDR1, CDR2, MDR1, pilot screen, validation compound set, multiplex, phenotypic (AID 588506;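 active = efflux inhibition above 0.42, the validation set average plus 4 SD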;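 also: Nile Red retained in cells so higher fluorescence means more efflux inhibition; 0 = negative control wells and 1 = enniatin B 25 µM full block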). The conditions noted are these: S. cerevisiae pump-expressing triplex, Nile Red efflux flow cytometry; at 10 µM; stronger effect = higher value.
Test [15] deals with ATP-binding cassette sub-family B member 6 (Homo sapiens) (UniProt Q9NP58). The test is described as follows: ABCB6 transporter inhibitors, pilot screen, K562-ABCB6 cells, flow cytometry, validation set (AID 588550;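 active = inhibition above the screen-wide mean plus 3 SD, about 51%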;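 also: 0% = DMSO wells and 100% = benzethonium chloride 70 µM positive control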). The conditions noted are these: K562-ABCB6 porphyrin accumulation, 1 h, at 10 µM, stronger effect = higher value.
ATP-binding cassette sub-family B member 6 (Homo sapiens), sequence (Q9NP58 whole entry, looked up): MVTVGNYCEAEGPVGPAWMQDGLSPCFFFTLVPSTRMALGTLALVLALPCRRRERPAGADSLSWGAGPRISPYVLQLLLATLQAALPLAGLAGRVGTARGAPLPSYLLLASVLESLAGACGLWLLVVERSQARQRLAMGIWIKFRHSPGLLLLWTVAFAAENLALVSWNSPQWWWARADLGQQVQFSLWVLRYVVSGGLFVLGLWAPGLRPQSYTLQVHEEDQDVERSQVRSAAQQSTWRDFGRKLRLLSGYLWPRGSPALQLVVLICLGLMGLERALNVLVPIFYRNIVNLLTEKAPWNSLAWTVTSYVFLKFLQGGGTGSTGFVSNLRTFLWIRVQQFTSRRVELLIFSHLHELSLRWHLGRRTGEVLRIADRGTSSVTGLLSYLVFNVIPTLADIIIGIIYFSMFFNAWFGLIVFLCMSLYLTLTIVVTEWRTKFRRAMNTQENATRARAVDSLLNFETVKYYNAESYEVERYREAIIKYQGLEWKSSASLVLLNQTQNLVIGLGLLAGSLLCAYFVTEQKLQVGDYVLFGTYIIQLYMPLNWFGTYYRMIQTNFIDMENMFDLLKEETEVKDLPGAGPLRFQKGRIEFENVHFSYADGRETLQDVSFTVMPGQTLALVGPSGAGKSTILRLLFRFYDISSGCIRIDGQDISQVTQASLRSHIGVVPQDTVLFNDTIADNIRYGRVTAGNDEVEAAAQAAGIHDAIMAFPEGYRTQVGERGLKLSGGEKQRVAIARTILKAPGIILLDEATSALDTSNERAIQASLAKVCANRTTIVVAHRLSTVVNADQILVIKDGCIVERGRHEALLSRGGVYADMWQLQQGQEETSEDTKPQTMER
Test [16] is described as follows: promoters of myeloid differentiation in arrested cells, primary screen, cell-based, GFP/MAC1 double positive, flow cytometry, validation set (AID 588685;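 active = differentiation response of at least 50%, scaled between solvent and reference control, from cells with both markers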;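 also: compound exposure lasts four days before antibody staining and flow analysis; 0% = DMSO wells and 100% = 5 µM fulvestrant positive control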). Conditions: ER-HoxA9 marrow cells, stronger effect = higher value.
Test [17] can be described thus: superoxide lowering in aged yeast cells, pilot screen, validation compound set (AID 2706;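 active = superoxide response below 65% of plate, a cut near 3 SD across the whole screen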;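 also: yeast exposed to compound for one week at 30 degrees C before staining; 100% = mean of all compound wells on the same plate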). The conditions noted are these: S. cerevisiae aging, superoxide DHE fluorescence; at 10 µM; stronger effect = lower value.

The term inhibition denotes the change of the read-out against control, counted positive when it falls. Consider `COc1ccc2c(c1)CC1(CN2C)C(=O)NC(=O)N(CCc2ccccc2)C1=O` (centres undefined), for which the percent of DMSO control GFP in [1] was 101% (inactive). The percent response of DMSO control in [2] is 96.6% (inactive). Besides, in test [3], the GFP response vs DMSO was 88.1% (inactive). The same molecule showed a double positive events in test [4] of 65.8%. Also, in test [4], the vesicle binding response is 263% (inactive). Further, the inhibition was -3.57% (inactive) in test [5]; -4.29% (inactive) in [8]; 3.8% (inactive) in test [11]; 1.1% (inactive) in [12]; -1.5% (inactive) in test [13]; 27% (inactive) in [15]. In [6], the aptamer binding inhibition was -3% (inactive). Besides, the response was -3.63% (inactive) in test [7] and 1.95% (inactive) in [9]. For the same molecule, in test [10], the binding (% of control) was 104% (inactive). Also, the efflux inhibition (fraction of control) in test [14] was -0.07 (inactive). Also, the differentiation response in test [16] was 27.6% (inactive).

In the case of `CC(C)C[C@H](NC(=O)[C@@H]1CCCN1C(=O)[C@@H](N)Cc1ccc(O)cc1)C(=O)NCC(N)=O` (H-YPLG-NH2), the percent of DMSO control GFP in test [1] is 108% (inactive). Besides, the percent response of DMSO control in test [2] is 110% (inactive). For the same molecule, in test [3], the GFP response vs DMSO was 89.3% (inactive). This molecule also showed a double positive events in [4] of 63.1%. The vesicle binding response in [4] is 186% (inactive). The inhibition in test [5] is 0.69% (inactive); in test [8], 2.65% (inactive); in [11], -4.4% (inactive); in [12], -0.2% (inactive); in test [13], 1% (inactive); in test [15] it was 7% (inactive). Also, the superoxide response (% of plate) in test [17] is 95.5% (inactive). For the same molecule, the aptamer binding inhibition in test [6] is 1% (inactive). The response in test [9] is -0.2% (inactive). The binding (% of control) in [10] is 101% (inactive). For the same molecule, the efflux inhibition (fraction of control) in [14] was -0.09 (inactive). For the same molecule, the differentiation response in test [16] is -9.89% (inactive).

`CN[C@H]1C[C@H]2O[C@@](C)([C@H]1OC)n1c3ccccc3c3c4c(c5c6ccccc6n2c5c31)C(=O)NC4`: in [1], the percent of DMSO control GFP was 104% (inactive). Moreover, the percent response of DMSO control in [2] was 107% (inactive). Also, the GFP response vs DMSO in test [3] was 84.1% (inactive). This molecule showed a double positive events in [4] of 64%. For the same molecule, the vesicle binding response in test [4] was 105% (inactive). Moreover, the inhibition in test [5] was -86.6% (inactive); in test [8], 0.54% (inactive); in test [13], 6.2% (inactive); in test [15], -76% (inactive). The response in [7] is 12% (inactive); in test [9], 1.34% (inactive). In addition, the efflux inhibition (fraction of control) in [14] is 0.14 (inactive). In [16], the differentiation response is 12% (inactive).

With `COc1ccc(Cc2nccc3cc(OC)c(OC)cc23)cc1OC`, the percent of DMSO control GFP in test [1] is 101% (inactive). For the same molecule, the percent response of DMSO control in test [2] is 94.9% (inactive). Also, the GFP response vs DMSO in test [3] is 98.7% (inactive). In test [4], this molecule registered a double positive events of 59.9%. Also, the vesicle binding response in test [4] was 146% (inactive). Further, in test [17], the superoxide response (% of plate) was 96% (inactive). For the same molecule, in test [6], the aptamer binding inhibition is 4% (inactive). The response in test [7] was 20.1% (inactive); in test [9], -0.83% (inactive). Moreover, the inhibition in [8] is -1.6% (inactive); in [11], 1.7% (inactive); in test [12] it was 0.2% (inactive); in test [13], 3.7% (inactive); in test [15], 4% (inactive). Moreover, in [10], the binding (% of control) was 108% (inactive). In addition, in test [14], the efflux inhibition (fraction of control) is 0.49 (active). Besides, the differentiation response in test [16] is 6.49% (inactive).

As to `COc1ccc(C(=O)N2CCCC2=O)cc1`, the percent of DMSO control GFP in test [1] is 104% (inactive). Besides, in test [2], the percent response of DMSO control is 105% (inactive). The GFP response vs DMSO in test [3] was 130% (inactive). Moreover, the double positive events in test [4] was 61.6%. In test [4], the vesicle binding response was 241% (inactive). Moreover, the inhibition in test [5] was -6.23% (inactive); in [8] it was 61% (active); in test [15], 4% (inactive). Moreover, the superoxide response (% of plate) in test [17] is 94.5% (inactive). Also, in [6], the aptamer binding inhibition was -4% (inactive). Also, the response in [7] is -0.27% (inactive); in test [9], 2.82% (inactive). The binding (% of control) in [10] is 100% (inactive). Besides, the efflux inhibition (fraction of control) in [14] is -0.04 (inactive). Moreover, the differentiation response in test [16] is 3.88% (inactive).
